Screening data (PubChem)
Shown is part of a subset that was picked to be rich in hits.
Pf Dd2 growth – inhibitors of Plasmodium falciparum Dd2 growth. Potency, µM (top dose mostly 28.9 µM), without a hit: at the top dose activity, negative = inhibition, actives largely listed as inhibitors. P. falciparum Dd2 growth, SYBR Green, 72 h. 120,000 compounds, 4.3% hits; active = well fitted inhibition curve with a large enough effect;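 note: plate controls were DMSO vehicle for no effect and reference drug for full effect; nearly all actives have a fitted effect of over 65% in size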
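Readout: SYBR Green fluorescence, 485 nm excitation, 535 nm emission, after ~16 h lysis at 37C. Before that, Dd2-infected red cells (2.5% hematocrit) grew 72 h with compound, 29 uM top final concentration.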
* marks the source's active call; other numbers are inactive results; [ ] = dose if it differs, or a comment. Potency is the fitted concentration of half-maximal effect.

Results for CCc1ccc(Nc2ncnc3c2cnn3-c2cc(Cl)ccc2C)cc1 ?
Pf Dd2 growth: 10µM*

Results for Cc1noc(C)c1-c1cc2cc(C(C)C)oc2c(NC2CCN(C)CC2)n1 ?
Pf Dd2 growth: 10µM*

Results for CC(C)=CCN1CCCC2(Cc3ccccc3CNC2=O)C1 (stereo unspecified) ?
Pf Dd2 growth: 10µM*

How did COc1cc(CN2C[C@@H](CO)[C@H](NC(=O)c3ccccc3)C2)ccc1F do in these assays?
Pf Dd2 growth: 5.62µM*

How did Cc1ccc(NC(=O)Cn2c(N(C)Cc3ccccc3)nc(C)cc2=O)c(C)c1 do in these assays?
Pf Dd2 growth: inactive

How did COc1cc(C2C(C(=O)Nc3ccc(Cl)cc3)=C(C)Nc3nc(SC)nn32)cc(OC)c1OC (stereo unspecified) do in these assays?
Pf Dd2 growth: -4.6%

How did COCCNC(=O)[C@H]1CN2CC[C@H]1C[C@@H]2Cn1cc(C2(O)CCCC2)nn1 do in these assays?
Pf Dd2 growth: 6.1%[44.1 µM]

Results for COc1ccc(S(=O)(=O)N[C@H](C)c2onc(-c3cccnc3)c2C(=O)O)cc1 ?
Pf Dd2 growth: 19.2%[44.1 µM]

Results for O=C(NC1CCc2n[nH]c(=O)n2CC1)c1ccc2ccccc2n1 (stereo unspecified) ?
Pf Dd2 growth: inactive

How did CN1C(=O)[C@H]2CN(Cc3ccc(F)c(Cl)c3)C[C@H]2C1=O do in these assays?
Pf Dd2 growth: 45.8%

How did O=C(Nc1cccc(Cl)c1)N1CCOC(CN(CC2CC2)C(=O)c2cccc(F)c2)C1 (stereo unspecified) do in these assays?
Pf Dd2 growth: 4.47µM*

What do the screens show for `Cc1ccc(C)c(N2CCN(CCCNC(=O)c3cnn(-c4ccccc4Cl)c3C3CCN(C(=O)OC(C)(C)C)CC3)CC2)c1`?
Pf Dd2 growth: 2.24µM*

Results for COC(=O)N1CCC2(C1)N=C(c1ccncc1)C(=O)N2 (stereo unspecified) ?
Pf Dd2 growth: 0.9%[44.1 µM]

Results for O=C(C1CCCC1)N1CCC2(CC1)CC(Cc1ccccc1)=NO2 ?
Pf Dd2 growth: 21.3%

Results for O=C(CC1CCCN(c2cnn(CC3CC3)c(=O)c2)C1)NCCN1CCOCC1 (stereo unspecified) ?
Pf Dd2 growth: 27.0%

How did Cc1noc(C)c1CC(=O)N[C@@H]1CN(S(C)(=O)=O)C[C@H]1CN(C)C do in these assays?
Pf Dd2 growth: 44.0%

Results for COc1ccc(NC(=O)c2cnc3c(c2)N(C(=O)Cc2ccc(C(C)C)cc2)CCC3)cc1OC ?
Pf Dd2 growth: -16.1%

Results for Cc1ccccc1CN1C(=O)c2ccccc2Sc2ccc(C(=O)O)cc21 ?
Pf Dd2 growth: 13.2%

Results for CCN(CC)C(=O)Cc1cccn1-c1ccc(Cl)cc1 ?
Pf Dd2 growth: -32.4%

What do the screens show for `O=C(c1ccncc1)N1CCCN(Cc2cccnc2)c2ccccc21`?
Pf Dd2 growth: inactive

Results for O[C@@H]1CCN(Cc2nc(C3(O)CCN(Cc4ccccc4F)CC3)cs2)C1 ?
Pf Dd2 growth: -17.2%[44.1 µM]

How did c1ccc(CC2=NOC3(CCN(C4CCCCC4)CC3)C2)cc1 do in these assays?
Pf Dd2 growth: 10µM*

How did COC1CN(c2ccc(C)cc2)C12CCN(C(=O)C(C)C)CC2 (stereo unspecified) do in these assays?
Pf Dd2 growth: inactive

What do the screens show for `O=C(N1CCC[C@H]1c1nc(-c2ccccc2Cl)no1)C1(c2ccccc2)CC1`?
Pf Dd2 growth: -9.9%

How did O=C(c1ccncc1)N1CCC(c2noc(COc3ccc(F)cc3)n2)CC1 do in these assays?
Pf Dd2 growth: inactive

What do the screens show for `COc1cccc(N2C(=O)NC(=NC3CCCCC3)C23CCCN(C(=O)c2ccccc2)C3)c1` (stereo unspecified)?
Pf Dd2 growth: 14.7%

How did O=C(NC1CCOC2(CCOCC2)C1)c1cn(CCN2CCNCC2)nn1 (stereo unspecified) do in these assays?
Pf Dd2 growth: 16.0%

How did C[S+](=O)([O-])N1CCN(c2cccc(C=O)c2)C(=O)C1 do in these assays?
Pf Dd2 growth: 2.6%[44.1 µM]

How did COc1ccc(CC(=O)NC2CCCc3c2[nH]c2ccc(F)cc32)cc1OC (stereo unspecified) do in these assays?
Pf Dd2 growth: -16.4%

How did Cc1ccc(CNC(=O)C2Cn3cccc3C(=O)N2CC(C)C)o1 (stereo unspecified) do in these assays?
Pf Dd2 growth: -16.1%

Results for CCOC(=O)N1CCc2c(sc3c2c(=O)n(-c2ccccc2)c(=O)n3CC(=O)Nc2ccc(OC)cc2OC)C1 ?
Pf Dd2 growth: 4.47µM*

What do the screens show for `CN1CCN(C(=O)c2cnn(-c3ccc(F)cc3F)c2C2CCN(C(=O)OC(C)(C)C)CC2)CC1`?
Pf Dd2 growth: 16.1%

What do the screens show for `O=C(Cc1c[nH]c2ncc(-c3ccccc3)cc12)NCCc1ccccc1`?
Pf Dd2 growth: inactive

How did CCc1cccc2c(C(CC(=O)NC(C)CC)c3ccc(OC)c(OC)c3)c[nH]c12 (stereo unspecified) do in these assays?
Pf Dd2 growth: -4.2%

Results for CCOc1ccccc1NC(=O)Nc1nnc(N2CCCCCC2)s1 ?
Pf Dd2 growth: -25.6%

What do the screens show for `O=C(NC1CCCCC1)c1ccc(CSc2nc3cccnc3n2Cc2ccc(F)cc2)cc1`?
Pf Dd2 growth: 20.4%[5.79 µM]

Results for CC(C)(C)c1ccc(-c2cc(C[C@H]3CNCC[C@H]3CC(=O)N3CCCCC3)no2)cc1 ?
Pf Dd2 growth: 5.01µM*
